# Laboratory results: ChEMBL document CHEMBL3988442, “University of Dundee, Small-Polar-MMV Screening Library” (2021)
# For part of these data: Results with a measured potency or affinity are listed apart.
# What was measured:
# Set-up in all cases: scale not given: direction of the effect not stated beside the values
# [1] = molecular target: Protein translocase subunit SecA (Escherichia coli (strain K12)) (UniProt P10408); test: Assay to Identify E. coli SecA ATPase Inhibitors; assay type: functional; settings: 30 µM
# [2] = molecular target: T1, Ubiquitin-activating enzyme e1, putative (Leishmania donovani (strain BPK282A1)) (UniProt E9BSI1); test: Leishmania donovani Ubiquitin Activating Enzyme (LdE1); assay type: functional; settings: 30 µM
# T1 sequence (whole entry): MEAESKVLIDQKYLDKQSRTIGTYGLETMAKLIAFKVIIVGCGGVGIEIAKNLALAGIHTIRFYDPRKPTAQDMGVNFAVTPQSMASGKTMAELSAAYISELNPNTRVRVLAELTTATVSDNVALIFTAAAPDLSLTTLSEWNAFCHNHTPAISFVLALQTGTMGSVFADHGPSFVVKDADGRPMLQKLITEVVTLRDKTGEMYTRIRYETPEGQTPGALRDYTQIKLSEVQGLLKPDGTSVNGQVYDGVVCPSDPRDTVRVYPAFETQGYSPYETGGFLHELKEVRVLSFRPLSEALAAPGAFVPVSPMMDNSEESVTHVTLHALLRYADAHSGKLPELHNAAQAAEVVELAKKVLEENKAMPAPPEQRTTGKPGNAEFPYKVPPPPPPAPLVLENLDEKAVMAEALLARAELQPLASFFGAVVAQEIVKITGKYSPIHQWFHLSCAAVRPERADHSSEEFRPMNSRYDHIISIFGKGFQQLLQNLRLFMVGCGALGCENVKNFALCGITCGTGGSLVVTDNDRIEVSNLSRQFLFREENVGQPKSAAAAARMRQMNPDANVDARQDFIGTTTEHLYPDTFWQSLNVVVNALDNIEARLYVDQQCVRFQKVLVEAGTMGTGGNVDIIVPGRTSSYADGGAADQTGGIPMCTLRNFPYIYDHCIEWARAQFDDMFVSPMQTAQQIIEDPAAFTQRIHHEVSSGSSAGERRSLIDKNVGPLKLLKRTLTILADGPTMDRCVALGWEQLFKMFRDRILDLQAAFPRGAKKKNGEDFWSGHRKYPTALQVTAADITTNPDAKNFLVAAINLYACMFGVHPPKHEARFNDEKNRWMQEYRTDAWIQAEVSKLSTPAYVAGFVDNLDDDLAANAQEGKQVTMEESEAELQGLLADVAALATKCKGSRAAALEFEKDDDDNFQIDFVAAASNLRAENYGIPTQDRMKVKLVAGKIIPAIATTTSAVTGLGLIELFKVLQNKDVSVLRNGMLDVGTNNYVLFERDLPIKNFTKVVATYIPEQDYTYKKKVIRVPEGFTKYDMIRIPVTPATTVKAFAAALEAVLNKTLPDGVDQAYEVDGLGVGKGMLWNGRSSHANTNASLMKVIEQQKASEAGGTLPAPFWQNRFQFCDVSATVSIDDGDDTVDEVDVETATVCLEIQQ
# [3] = molecular target: Sialic acid-binding Ig-like lectin 9 (Homo sapiens) (UniProt Q9Y336); test: Hs-Siglec9 ALPHAscreen SOP 20170721; settings: 10 µM
# [4] = system: Trypanosoma cruzi; test: Trypanosoma cruzi phosphomannomutase and mannose-1-phosphate guanylyltransferase assay; assay type: functional; settings: 10 µM
# [5] = molecular target: T2, Arginase-2, mitochondrial (Homo sapiens) (UniProt P78540); test: in vitro enzyme assay to detect the production of urea directly proportional to the activity of Arginase II; assay type: functional; settings: 33.3 µM; further: in the data most compounds retested in dose-response had high values
# T2 sequence (whole entry): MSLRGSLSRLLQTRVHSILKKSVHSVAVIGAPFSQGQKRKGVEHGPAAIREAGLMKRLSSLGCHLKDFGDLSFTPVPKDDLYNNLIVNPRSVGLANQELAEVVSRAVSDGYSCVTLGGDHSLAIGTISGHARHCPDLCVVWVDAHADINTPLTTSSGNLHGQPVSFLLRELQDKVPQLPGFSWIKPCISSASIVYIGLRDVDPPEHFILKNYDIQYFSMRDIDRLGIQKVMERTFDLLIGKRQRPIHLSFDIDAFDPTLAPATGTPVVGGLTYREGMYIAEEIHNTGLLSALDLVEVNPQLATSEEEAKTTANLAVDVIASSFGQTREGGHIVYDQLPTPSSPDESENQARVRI
# [6] = molecular target: T3, Proteasome subunit beta (Trypanosoma cruzi) (UniProt O96673); test: Trypanosoma cruzi proteasome chymotrypsin-like activity (TcProtChymo) assay.; further: in the data most compounds retested in dose-response had high values; assay type: functional; settings: 9.37 µM
# T3 sequence (whole entry): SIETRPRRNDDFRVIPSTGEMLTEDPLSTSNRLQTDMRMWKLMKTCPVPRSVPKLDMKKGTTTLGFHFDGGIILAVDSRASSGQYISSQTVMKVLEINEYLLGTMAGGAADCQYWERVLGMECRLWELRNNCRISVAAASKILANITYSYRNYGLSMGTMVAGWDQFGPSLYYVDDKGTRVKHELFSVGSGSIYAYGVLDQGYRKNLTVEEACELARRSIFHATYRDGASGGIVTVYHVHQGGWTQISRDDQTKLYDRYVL
# [7] = organism: Homo sapiens; test: To identify inhibition of the IFN signalling (Jak-Stat) pathway via expression of an eGFP reporter gene under the control of an IFN-stimulated response element (ISRE) containing MxA promoter.; assay type: functional; settings: 30 µM
# [8] = molecular target: T4, Tyrosyl-tRNA synthetase, putative (Trypanosoma cruzi (strain CL Brener)) (UniProt Q4DSP6); test: Trypanosoma cruzi tyrosyl tRNA synthetase (TcYRS) _High Tyrosine SOP; assay type: functional; settings: 30 µM; further: in the data most compounds retested in dose-response had high values
# T4 sequence (whole entry): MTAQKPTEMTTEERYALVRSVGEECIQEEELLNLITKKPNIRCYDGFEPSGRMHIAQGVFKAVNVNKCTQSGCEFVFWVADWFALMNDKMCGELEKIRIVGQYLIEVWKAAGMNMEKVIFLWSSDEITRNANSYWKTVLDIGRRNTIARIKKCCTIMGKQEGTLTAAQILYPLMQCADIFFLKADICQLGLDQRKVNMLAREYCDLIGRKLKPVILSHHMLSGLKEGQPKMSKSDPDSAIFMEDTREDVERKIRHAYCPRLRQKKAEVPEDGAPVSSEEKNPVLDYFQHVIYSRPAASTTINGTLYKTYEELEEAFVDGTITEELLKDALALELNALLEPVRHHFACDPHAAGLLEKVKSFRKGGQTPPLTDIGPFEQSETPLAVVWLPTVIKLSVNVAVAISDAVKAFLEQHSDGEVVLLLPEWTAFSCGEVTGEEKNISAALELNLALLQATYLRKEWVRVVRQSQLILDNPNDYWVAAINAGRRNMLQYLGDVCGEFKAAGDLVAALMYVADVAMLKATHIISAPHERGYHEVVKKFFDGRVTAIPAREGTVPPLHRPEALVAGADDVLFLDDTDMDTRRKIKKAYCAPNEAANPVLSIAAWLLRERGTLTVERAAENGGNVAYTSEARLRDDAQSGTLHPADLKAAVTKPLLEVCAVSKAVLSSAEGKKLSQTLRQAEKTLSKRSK
# [9] = molecular target: T4, Tyrosyl-tRNA synthetase, putative (Trypanosoma cruzi (strain CL Brener)); test: Trypanosoma cruzi tyrosyl tRNA synthetase (TcYRS) SOP; assay type: functional; settings: 30 µM
# [10] = molecular target: Chromo domain-containing protein 1 (Saccharomyces cerevisiae (strain ATCC 204508 / S288c) (Baker's yeast)) (UniProt P32657); test: ScCHD-1 Enzyme Inhibition Assay; assay type: functional; settings: 30 µM; further: in the data most compounds retested in dose-response had high values
# Chain of Chromo domain-containing protein 1 (Saccharomyces cerevisiae (strain ATCC 204508 / S288c) (Baker's yeast)) (P32657 whole entry, the tested form may be a part): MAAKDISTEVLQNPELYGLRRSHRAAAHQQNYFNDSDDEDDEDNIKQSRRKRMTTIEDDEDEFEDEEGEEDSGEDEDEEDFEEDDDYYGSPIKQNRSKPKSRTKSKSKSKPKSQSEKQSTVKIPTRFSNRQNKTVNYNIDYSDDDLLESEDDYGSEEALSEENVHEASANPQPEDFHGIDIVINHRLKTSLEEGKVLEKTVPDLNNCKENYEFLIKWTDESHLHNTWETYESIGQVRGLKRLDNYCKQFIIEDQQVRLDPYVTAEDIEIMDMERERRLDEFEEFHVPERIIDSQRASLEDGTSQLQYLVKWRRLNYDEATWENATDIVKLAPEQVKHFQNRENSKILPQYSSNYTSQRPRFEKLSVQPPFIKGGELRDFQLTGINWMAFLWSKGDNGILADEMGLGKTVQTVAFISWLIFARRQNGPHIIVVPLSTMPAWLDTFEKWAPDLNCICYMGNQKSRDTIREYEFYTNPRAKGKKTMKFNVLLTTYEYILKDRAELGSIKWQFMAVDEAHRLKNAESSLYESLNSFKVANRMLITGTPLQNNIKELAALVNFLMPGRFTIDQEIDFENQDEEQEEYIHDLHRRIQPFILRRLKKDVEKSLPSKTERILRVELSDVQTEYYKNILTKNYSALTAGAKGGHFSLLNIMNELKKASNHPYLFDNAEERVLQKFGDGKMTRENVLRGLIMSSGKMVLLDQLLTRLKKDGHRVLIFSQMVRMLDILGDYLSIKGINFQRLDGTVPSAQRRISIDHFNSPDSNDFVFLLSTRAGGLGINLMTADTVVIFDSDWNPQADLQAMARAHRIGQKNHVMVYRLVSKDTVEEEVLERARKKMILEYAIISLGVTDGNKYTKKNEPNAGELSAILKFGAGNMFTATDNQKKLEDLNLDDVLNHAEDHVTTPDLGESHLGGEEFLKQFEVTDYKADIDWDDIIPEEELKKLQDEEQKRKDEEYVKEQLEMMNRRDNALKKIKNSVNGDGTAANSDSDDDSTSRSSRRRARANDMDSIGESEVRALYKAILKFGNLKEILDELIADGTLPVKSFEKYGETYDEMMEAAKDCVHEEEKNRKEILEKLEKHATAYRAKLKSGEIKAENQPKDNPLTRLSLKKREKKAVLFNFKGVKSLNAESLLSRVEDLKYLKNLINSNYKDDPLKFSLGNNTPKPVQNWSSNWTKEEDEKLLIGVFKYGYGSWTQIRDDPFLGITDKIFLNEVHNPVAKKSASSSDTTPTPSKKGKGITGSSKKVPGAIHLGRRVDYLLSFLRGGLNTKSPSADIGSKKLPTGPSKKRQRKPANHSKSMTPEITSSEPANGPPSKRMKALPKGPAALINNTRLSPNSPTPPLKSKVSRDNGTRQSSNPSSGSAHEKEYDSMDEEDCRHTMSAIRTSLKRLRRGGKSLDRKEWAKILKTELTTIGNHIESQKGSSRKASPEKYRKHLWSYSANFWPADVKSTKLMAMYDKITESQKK
# Chain of Sialic acid-binding Ig-like lectin 9 (Homo sapiens) (Q9Y336 whole entry): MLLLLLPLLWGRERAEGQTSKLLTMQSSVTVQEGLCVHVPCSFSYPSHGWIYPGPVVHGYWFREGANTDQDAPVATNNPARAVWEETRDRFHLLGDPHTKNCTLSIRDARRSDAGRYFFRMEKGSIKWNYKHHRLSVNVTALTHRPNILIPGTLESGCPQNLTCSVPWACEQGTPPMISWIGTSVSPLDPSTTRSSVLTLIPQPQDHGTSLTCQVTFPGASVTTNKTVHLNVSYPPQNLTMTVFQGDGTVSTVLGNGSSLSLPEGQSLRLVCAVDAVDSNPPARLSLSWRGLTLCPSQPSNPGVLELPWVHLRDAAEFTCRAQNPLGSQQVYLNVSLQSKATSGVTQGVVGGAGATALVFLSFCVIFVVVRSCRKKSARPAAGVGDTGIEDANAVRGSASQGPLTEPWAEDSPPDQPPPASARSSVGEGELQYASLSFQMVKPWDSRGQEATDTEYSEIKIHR
# Chain of Protein translocase subunit SecA (Escherichia coli (strain K12)) (P10408 whole entry): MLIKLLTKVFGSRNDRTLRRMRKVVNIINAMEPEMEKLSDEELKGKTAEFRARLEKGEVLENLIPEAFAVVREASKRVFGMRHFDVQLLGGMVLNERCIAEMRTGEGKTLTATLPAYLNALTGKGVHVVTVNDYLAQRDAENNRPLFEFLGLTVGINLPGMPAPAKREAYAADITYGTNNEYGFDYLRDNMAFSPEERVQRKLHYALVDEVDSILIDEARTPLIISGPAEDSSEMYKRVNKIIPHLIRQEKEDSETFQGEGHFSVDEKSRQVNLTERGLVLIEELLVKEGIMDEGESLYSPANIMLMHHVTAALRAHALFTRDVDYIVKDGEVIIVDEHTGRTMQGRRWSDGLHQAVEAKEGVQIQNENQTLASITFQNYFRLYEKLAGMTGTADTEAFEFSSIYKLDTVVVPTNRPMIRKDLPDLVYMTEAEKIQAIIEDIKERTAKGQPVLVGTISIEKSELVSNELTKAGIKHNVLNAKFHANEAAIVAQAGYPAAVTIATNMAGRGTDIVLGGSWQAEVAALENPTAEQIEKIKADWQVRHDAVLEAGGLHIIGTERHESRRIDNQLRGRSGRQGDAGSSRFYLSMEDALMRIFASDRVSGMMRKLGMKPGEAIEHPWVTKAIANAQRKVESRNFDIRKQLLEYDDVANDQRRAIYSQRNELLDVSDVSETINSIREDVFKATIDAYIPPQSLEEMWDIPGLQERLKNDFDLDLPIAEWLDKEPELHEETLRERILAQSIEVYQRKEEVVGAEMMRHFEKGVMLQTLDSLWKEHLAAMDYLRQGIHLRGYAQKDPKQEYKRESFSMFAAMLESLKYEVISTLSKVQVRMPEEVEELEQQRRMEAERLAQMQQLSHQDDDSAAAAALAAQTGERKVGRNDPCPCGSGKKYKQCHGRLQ
Structure (SMILES),Percent Effect [1] [%],Percent Effect [2] [%],Percent Effect [3] [%],Percent Effect [4] [%],Percent Effect [5] [%],Percent Effect [6] [%],Percent Effect [7] [%],Percent Effect [8] [%],Percent Effect [9] [%],Percent Effect [10] [%]
O=C(NCCCn1ccnc1)N1CCCC1c1cccs1 (stereo not given),-1.21,12.8,-12.2,6.67,8.2,11,-4.65,7.18,18.1,-5.02
CN1CC(=O)N(c2ccccc2)CC12CCN(CC1CC1)C2 (stereo not given),-2.12,-1.3,-3.04,-6.13,1.22,10.5,-3.51,-0.526,0,-0.704
CN(Cc1ccsc1)C(=O)CN1CCOC(Cn2cccn2)C1 (stereo not given),-9.25,7.79,-1.67,-1.49,-0.615,-3.51,19.9,0,-16.5,-7.08
Cc1nc(C)n(CC2CN(CCOc3ccccc3F)CCO2)n1 (stereo not given),-2.06,5.33,-0.849,0.803,-2.66,-2.97,9.21,-1.58,0,-2.97
COc1ccc(F)cc1CN1CCCC(c2cc(C(N)=O)[nH]n2)C1 (stereo not given),-3.96,5.33,5.92,1.81,-2.22,1.61,8.51,3.68,5.13,-9.49
Fc1ccccc1Cc1noc(CN2CCCC(CN3CCCC3)C2)n1 (stereo not given),-7.22,-2.7,4.23,7.86,-2.45,3.08,-6.53,6.92,12.2,-3.21
c1ccc(CN2CCOCC3(CCN(C4CCOCC4)C3)C2)cc1 (stereo not given),-5.53,6.49,-8.07,-4.58,-3.24,22.9,8.96,3.68,10.3,-0.0594
Cc1cnn(CC2CN(CC(=O)NCCc3cccs3)CCO2)c1 (stereo not given),-3.45,0,6.55,-4.62,0.887,3.48,9.62,4.74,-2.56,-0.407
Cc1cccc(C(=O)N2CCCCC2c2ccc(CN(C)C)cc2)n1 (stereo not given),-1.58,18.9,3.59,5.92,27.6,21.2,5.13,9.04,14.6,-6.07
CN1CC(=O)N(c2ccsc2)CC12CCN(C(=O)c1ccccc1)C2 (stereo not given),-4.65,11.7,-6.87,-3.99,3.64,12.6,-10.9,5.79,7.69,1.01
Cc1nn(C)c(N(C)C)c1CNCc1ccc(OCC(N)=O)cc1,-3.65,8,0.758,-2.61,-1.33,13.2,-6,5.79,7.69,-13.9
CS(=O)(=O)NCc1ncn2c1CN(C(=O)CC1CCCC1)CCC2,-1.59,-1.3,-3.12,-4.77,-0.81,2.91,12.6,1.58,-2.56,-0.829
